TDP1 cell CPT: growth inhibition of DT40 Tdp1-/-;hTDP1 cells with camptothecin (screen for TDP1 inhibitors) | 420,000 tested, 12% active | Potency, µM (highest dose often 46.2 µM), for the others: at the highest dose activity change, negative = growth inhibition, hits mostly inhibitors | chicken DT40 Tdp1-/-;hTDP1 cells + 20 nM CPT, ATP luminescence, 48 h; note: nearly all actives have a fitted effect of over 55% in size
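Chicken DT40 Tdp1-/- cells stably complemented with human TDP1 were seeded at 400 cells/well in medium containing 20 nM camptothecin, exposed to pin-transferred compounds, and grown at 37 °C for at least 48 hr. Viability was read as ATP luminescence.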
TDP1 cell noCPT: qHTS for Inhibitors of human tyrosyl-DNA phosphodiesterase 1 (TDP1): qHTS in cells in absence of CPT. DT40 Tdp1-/- hTDP1 cells, no CPT, ATP luminescence, 48 h. Potency, µM (doses to about 46.2 µM), without a hit: at the top dose activity change, negative = growth inhibition, hits mostly inhibitors. 420,000 tested, 15% active; note: nearly all actives have a fitted effect of over 55% in size
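Luminescent ATP content (CellTiter-Glo) served as the growth readout. Knockout chicken DT40 cells expressing human TDP1 were exposed to compounds without camptothecin for a minimum 48 hr at 37 °C.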
PLK1 PBD block: PLK1 (human) polo-box domain binding inhibition. Plk1 PBD binding of FITC phosphopeptide, fluorescence polarization. Potency, µM, for the others: max response, negative = inhibition, hits mostly inhibitors. 360,000 tested, 2.8% active. AID 720504; note: series mostly up to about 57 µM; nearly all actives have a fitted effect of over 65% in size
TDP1 block: inhibitors of human tyrosyl-DNA phosphodiesterase TDP1; recombinant TDP1, AlphaScreen DNA substrate cleavage; 350,000 tested, 0.28% active; Potency, µM (top dose mostly 130 µM), for inactives: at the top dose activity change, negative = inhibition, hits mostly inhibitors; Q9NUW8; AID 485290; note: nearly all actives have a fitted effect of over 40% in size
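Tdp1 1 nM final; 15 min RT w/ cpd; substrate 15 nM, 5 min; beads 10 ug/ml, 10 min; AlphaScreen read. Neg ctrl: no enzyme.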
VDR inh: inhibitors of human vitamin D receptor; Potency, µM, inactives show max response, negative = inhibition, most hits filed as inhibitors; VDR-SRC2-3 peptide fluorescence polarization, 2 h; P11473; 400,000 tested, 0.93% active
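FP read-out; VDR + SRC2-3 coactivator peptide; 23 nl compound by pintool; 2 h RT incubation; reagents held at 4 deg C, protected from light.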
GCN5L2 inh: GCN5L2 (KAT2A) acetyltransferase inhibition. 390,000 tested, 0.21% active. AID 504327. Potency, µM (top dose mostly 58.9 µM), for inactives: top-dose activity change, negative = inhibition, actives largely listed as inhibitors. Q92830. GCN5L2 HAT assay, ThioGlo1 CoA-SH fluorescence
Target sequence (Q92830 whole entry, looked up): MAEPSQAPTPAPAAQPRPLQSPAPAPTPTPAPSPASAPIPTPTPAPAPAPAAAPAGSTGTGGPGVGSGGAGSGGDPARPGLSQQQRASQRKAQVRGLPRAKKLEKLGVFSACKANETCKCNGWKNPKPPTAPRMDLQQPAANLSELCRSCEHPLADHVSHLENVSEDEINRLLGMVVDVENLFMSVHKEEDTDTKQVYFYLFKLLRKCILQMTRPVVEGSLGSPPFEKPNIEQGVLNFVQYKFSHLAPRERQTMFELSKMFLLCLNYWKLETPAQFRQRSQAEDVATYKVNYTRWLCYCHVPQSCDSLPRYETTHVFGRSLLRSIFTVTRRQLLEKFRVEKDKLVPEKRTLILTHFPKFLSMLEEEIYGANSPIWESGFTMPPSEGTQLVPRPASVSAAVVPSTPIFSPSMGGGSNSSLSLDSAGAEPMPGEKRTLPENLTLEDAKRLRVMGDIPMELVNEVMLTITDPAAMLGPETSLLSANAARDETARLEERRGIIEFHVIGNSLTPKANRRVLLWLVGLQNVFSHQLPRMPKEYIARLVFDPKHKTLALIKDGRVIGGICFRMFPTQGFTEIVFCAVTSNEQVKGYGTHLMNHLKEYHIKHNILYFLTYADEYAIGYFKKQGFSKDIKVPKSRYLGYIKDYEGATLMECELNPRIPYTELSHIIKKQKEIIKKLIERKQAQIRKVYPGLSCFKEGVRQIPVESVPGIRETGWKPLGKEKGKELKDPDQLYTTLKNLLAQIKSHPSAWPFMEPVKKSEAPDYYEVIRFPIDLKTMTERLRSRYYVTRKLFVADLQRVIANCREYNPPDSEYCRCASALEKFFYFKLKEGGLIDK
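qHTS, 1536-well. 20nM enzyme, pH 7.5 HEPES/EDTA/Tween-20 buffer; 15 min compound preinc., RT. Start: 75uM H3(1-25), 70uM AcCoA, 50uM ThioGlo1. Read Ex340/Em540 at t=0 (autofluorescence flag) and t=20 min.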
* = called active by the depositor; ? = inconclusive; / = no result shown; [ ] = dose if it differs, or a comment. Compounds with a hit are over-represented: about 18% of the library has one in this group of screens. Calls come from the whole dose curve; as a rule, active = well fitted curve in the direction sought with a large enough effect; inconclusive = small, poorly fitted or top-dose-only effect, or another doubt; inactive = no such curve, though single readings can be large; an effect the other way counts as inactive or inconclusive. % is set by controls: 0 for no effect and ±100 for the full control effect; potency is the fitted concentration of half-maximal effect.

SMILES | TDP1 cell CPT | TDP1 cell noCPT | PLK1 PBD block | TDP1 block | VDR inh | GCN5L2 inh
Cc1ccccc1-c1nc2c3ccccc3nc(=S)n2[nH]1 | 4.1µM* | 3.3µM* | -1% | / | 13% | -10%
Cc1ccc(N(Cc2cc3cc(C)ccc3[nH]c2=O)S(=O)(=O)c2ccccc2)cc1 | 23µM* | 15µM* | -7% | 3% | -15% | -28%
O=C(N[C@@H]1c2ccccc2C2(CCN(C(=O)c3ccc4c(c3)OCCO4)CC2)[C@H]1O)c1cccnc1 | ? | -4% | / | / | / | /
N#Cc1ccc(NS(=O)(=O)c2ccc(-c3cnc(C4CC4)o3)cc2)cc1 | 18µM* | ? | / | 1% | 0% | 3%
O=C(CSc1nnc(-c2ccc(Cl)s2)o1)N1CCc2ccccc21 | / | / | / | 2% | / | -1%
COc1ccc(-c2c(-c3ccc4c(c3)OCO4)noc2-c2ccsc2)cn1 | 13µM* | 14µM* | / | / | / | /
Cc1cc(C)cc(NC(=O)CSc2oc(-c3ccccc3)nc2S(=O)(=O)c2ccccc2)c1 | 18µM* | 23µM* | / | 3% | 0% | -7%
Cc1ccccc1NC(=O)c1c(C)oc2ccc(O)c(CN(C)Cc3ccccc3)c12 | 8.2µM* | 6.5µM* | / | 2% | 4% | -6%
CC(C)=CCC[C@H](C)C[C@@H]1CC2=C(C(=O)OC(C)(C)O2)[C@@H](c2ccc(F)cc2)O1 | ? | 16µM* | -2% | / | / | /
CCN(C(=O)CSc1nc2cc(C(=O)OC)ccc2c(=O)n1Cc1ccco1)c1cccc(C)c1 | 21µM* | ? | -10% | -7% | 22% | 22%
Cc1ccc(NC(=O)c2cc(N3CCOCC3)nc3ccccc23)cc1 | 23µM* | ? | -3% | -8% | -2% | -8%
COc1ccc(C(c2nnnn2C2CCCC2)N2CCC(C)CC2)cc1 (stereo not given) | ? | 23µM* | 1% | 1% | -5% | -3%
O=C(C1CC1)N1N=C(c2ccc(Cl)cc2)CC1(O)C(F)(F)F (stereo not given) | -19% | -6% | -14% | / | -2% | -5%
CC(=O)C1=C(c2ccc(Cl)c(Cl)c2)N(C(C)=O)n2c(nnc2C2CCCCC2)S1 | ? | -27% | / | -5% | -9% | 0%
COC(=O)c1ccc(NC(=O)CN(Cc2ccccc2)S(=O)(=O)c2ccc(Cl)cc2)cc1 | ? | ? | / | / | -15% | -12%
O=C(O)C1C2CCC(O2)C1C(=O)Nc1cnn(Cc2ccccc2)c1 (stereo not given) | -20% | -3% | -7% | 3% | 5% | -7%
CC(Nc1ccc(Br)cn1)c1cc(Cl)ccc1O (stereo not given) | ? | ? | 27µM* | 3% | -9% | 3%
Cc1ccc(N=c2c([N+](=O)[O-])nn(-c3ccc(Cl)cc3)n2O)cc1C | 1% | 7% | -3% | 12% | 0% | -11%
O=C(/C=C/c1ccc(Cl)cc1)NC(=S)Nc1ccc(CN2CCOCC2)cc1 | ? | 23µM* | -1% | -1% | -10% | 0%
O=C(CCn1c(=O)[nH]c2ccccc2c1=O)N1CC=C(c2ccccc2)CC1 | -25% | ? | -7% | 5% | ? | -2%
CCN(C(=O)COC(=O)C1CCN(S(=O)(=O)c2c(Cl)cccc2Cl)CC1)C1CCCCC1 | -22% | -21% | -5% | 2% | -10% | -7%
CCC(=O)N1CCC1(C)C(=O)Nc1ccccc1 (stereo not given) | 0% | 1% | -7% | / | / | /
COC(=O)CCCC1=CC2=C(c3ccccc3)C(=O)C(C)(OC(=O)C3CCCC3)C(=O)C2=CN1Cc1ccc(OC)cc1 (stereo not given) | 23µM* | ? | ? | 9%[12.3 µM] | 2% | 38%
CCOC(=O)N1CCC(NC(=O)c2ccc3c(c2)N(CC)CCS3)CC1 | 21µM* | ? | -12% | / | ? | /
CN1C[C@@H]2[C@@H]3C(=O)N(Cc4ccccc4)C(=O)[C@@H]3[C@](C)(C1=O)N2C(=O)c1ccccc1 | 7% | 3% | 8% | / | -8% | /
SMILES | TDP1 cell CPT | TDP1 cell noCPT | PLK1 PBD block | TDP1 block | VDR inh | GCN5L2 inh
CCCCC[C@@H](C)N1C[C@H](COCc2ccccc2)Oc2cc(N3CCC[C@H]3C(N)=O)ccc2S1(=O)=O | 2.9µM* | 6.5µM* | -13% | / | / | /
COc1ccc(CNc2cc(-c3ccoc3)ncn2)c(OC)c1 | ? | ? | / | / | 11µM* | -20%
CN(CC(=O)Nc1ccc(F)cc1F)S(=O)(=O)c1ccc(C(=O)N2CCOCC2)s1 | ? | -12% | / | 9% | 5% | -8%
O=C1C(Cc2c[nH]c3ccccc23)NC(=S)N1C1CCCCC1 (stereo not given) | -17% | -26% | -10% | 8% | -8% | -17%
Cc1cc(F)ccc1S(=O)(=O)Nc1ncnc2sc3c(c12)CCC3 | ? | ? | 17µM* | 5% | -7% | -4%
O=C1CCCN1c1ccc(S(=O)(=O)NCCOc2ccccc2)cc1 | ? | 11µM* | -12% | 1% | -11% | -2%
CCOC(=O)N1CCN(C(=O)c2ccc(S(=O)(=O)Nc3ccc(C)cc3)cc2)CC1 | 9.2µM* | 10µM* | 0% | 0% | -3% | -3%
O=C(NNc1ccccc1)c1ccc(Cl)c(Cl)c1 | -6% | -4% | -4% | / | ? | /

High-throughput results (PubChem BioAssay)
